High-throughput results from PubChem.
Pf growth 96h: P. falciparum growth inhibition at 96 hour, primary screen for plastid delayed-death inhibitors. P. falciparum luciferase reporter growth, 96 h. AID 504834. Potency, µM (doses to about 28.7 µM), without a hit: at the top dose activity change, negative = inhibition, usual class: inhibitors. actives 6.9% (n = 320,000); active = well fitted inhibition curve with a large enough effect; inconclusive = small, poorly fitted or top-dose-only effect, or another doubt; inactive = no such curve, though single readings can be large or run the other way; also: potency is read from the fitted curve at half-maximal effect; % is scaled to controls: 0 for no effect and ±100 for the full control effect
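Luminescence readout: decreased luciferase signal marks inhibited growth of reporter-expressing P. falciparum in infected red cells (2% hematocrit, 0.05% parasitemia final), exposed to compound two generations (96 h, 37 C, 5% CO2).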
NS1 function inh: blocks influenza NS1 protein function | AID 2326 | actives 0.4% (n = 270,000) | Potency, µM (top dose mostly 46.1 µM), inactives show top-dose activity, positive = more growth; also: potency is read from the fitted curve at half-maximal effect; actives are rising curves; nearly all actives have a fitted effect of over 50% in size
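A cell-based growth assay was used: compounds that relieve NS1-induced slow growth of budding yeast raise OD600. Assay medium was yeast nitrogen base with ammonium sulphate and -URA supplement, pH 6.0, with 2% galactose.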
Pf growth 48h: P. falciparum growth inhibition at 48 hours (one generation) | P. falciparum luciferase growth in erythrocytes, 48 h | Potency, µM (top dose mostly 28.7 µM), inactives show at the highest dose activity change, negative = inhibition, hits mostly inhibitors | actives 5.9% (n = 310,000) | AID 504832; active = well fitted inhibition curve with a large enough effect; inconclusive = small, poorly fitted or top-dose-only effect, or another doubt; inactive = no such curve, though single readings can be large or run the other way; also: potency is read from the fitted curve at half-maximal effect; % is scaled to controls: 0 for no effect and ±100 for the full control effect
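Here the parasites carry a stable luciferase gene and grow inside erythrocytes in Albumax-based RPMI medium with compound for one erythrocytic cycle. Activity is scored as loss of luminescent signal.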
SARS PLP yeast: SARS-CoV PLP inhibition in yeast; S. cerevisiae expressing SARS-CoV PLpro, growth rescue; Potency, µM (titrated, usually from 32.9 µM), for inactives: at the top dose activity, positive = growth rescue, most hits filed as activators; actives 0.19% (n = 330,000); AID 485353; also: potency is read from the fitted curve at half-maximal effect; 0% is about no effect; nearly all actives have a fitted effect of over 55% in size
Shiga toxin inh: inhibitors of Shiga toxin in Vero cells; Vero cells, Shiga toxin protein synthesis inhibition reporter; inhibition, % at 38.7 µM; actives 9.2% (n = 290,000); AID 2315; in the data active = inhibition mostly above about 28%, no sharp cut-off; inactive = mostly below about 43%; also: 0% is about no effect
CHX counter: affects cycloheximide protein synthesis inhibition readout, counter-screen; cell reporter, cycloheximide protein synthesis inhibition counterscreen; max response, %; actives 12% (n = 300,000); in the data active = max response mostly above about 13%, no sharp cut-off; inactive = mostly below about 14%; also: read at 38.3 µM for the half of the compounds with a filed dose; 0% is about no effect
* marks the source's active call; other numbers are inactive results; u = inconclusive; x = no result given; [ ] = remark or other dose. Rows were chosen to be rich in hits. Some 21% of all compounds tested hit in one or more screens of this group. Unless noted, calls follow the shape of the full dose curve.

SMILES	Pf growth 96h	NS1 function inh	Pf growth 48h	SARS PLP yeast	Shiga toxin inh	CHX counter
O=C(CSc1nnnn1-c1ccccc1)Nc1nsc(-c2ccccc2)n1	x	-4%	10%	0%	-9	-2
Cc1cccc(NC(=O)C2Cc3ccccc3O/C2=N\O)c1 (stereo not given)	1%	3%	55%	0%	63*	27*
O=C(NC1CCCC1)C(c1ccccn1)N(C(=O)c1csnn1)c1ccccc1F (stereo not given)	15%	-5%	-1%	0%	-2	-9
COc1ccc(OC)c(C2=NOC(C(=O)NCc3cccs3)C2)c1 (stereo not given)	0.37µM*	x	7%	2%	3	-6
c1nc(N2CCCCC2)c2[nH]cnc2n1	13µM*	4%	-8%	7%	-14	-5
O=C(Nc1ccccc1C(=O)O)c1ccc2ccccc2n1	37%	-36%	72%	-17%	124*	30*
CCO[C@@H]1OC(C(=O)N2CCN(Cc3ccccc3)CC2)=C[C@H](c2cn(C(C)=O)c3ccccc23)[C@H]1CCCO	8.3µM*	-14%	8.3µM*	1%	-10	0
CCn1c(-c2cc(-c3cc(C)ccc3C)nc3ccccc23)n[nH]c1=S	2.6µM*	6%	u	9%	4	-1
O=C(CCCc1ccccc1)Nc1ccc(Br)cc1F	7%	-9%	46%	-2%	x	55*
CC(C)CCNc1nc2c(c(=O)n(Cc3cccc(F)c3)c(=O)n2C)n1C	12µM*	-60%	u	-5%	-9	3
COc1ccc(C(=O)NC(=S)N(Cc2ccccc2)Cc2ccccc2)cc1	u	-82%	31%	0%	144*	32*
COc1ccc(OC)c2sc(N3CCCCC3)nc12	39%	-19%	30%	-8%	66*	36*
COc1cccc(NC(=O)c2ccc(NC(=O)C(C)C)cc2)c1	176%	-5%	117%	-1%	52*	23*
Cc1nc2ccc(NC(=O)c3ccc(S(=O)(=O)N4CCOCC4)cc3)cc2s1	u	-2%	6%	2%	13	-2
Cc1ccc(C)c(S(=O)(=O)N2CCN(C(=O)CSc3ccccc3F)CC2)c1	15µM*	1%	u	-1%	-3	-3
COc1ccccc1NC(=O)CSc1nnc(C2CCCCC2)n1-c1ccccc1	u	7%	u	2%	-2	-2
CCN(C(=O)CSc1cccc[n+]1[O-])C1CCCCC1	x	x	x	-3%	x	x
CCC1(CC)NC(=O)N(CC(=O)NC(=O)NCc2ccccc2)C1=O	23%	14%	11%	2%	-5	11
Cc1ccc(C)c(N2CCN(C(=O)C3CCCN(S(=O)(=O)c4c(C)noc4C)C3)CC2)c1 (stereo not given)	-24%	-40%	12µM*	-14%	-4	-1
COc1ccc(S(=O)(=O)N2CCC(Cc3ccccc3)CC2)cc1NC(C)=O	4.7µM*	9%	34%	0%	-3	-2
Cc1cc(C)c2[nH]c(=O)c(CN(CC3CCCO3)C(=S)NCc3ccco3)cc2c1 (stereo not given)	-1%	14%	-5%	3%	-4	-1
Cc1ccc(C(=O)Nc2ncccc2S(=O)(=O)c2ccccc2)cc1	128%	-5%	61%	-1%	66*	12*
CSCC[C@H](NC(=O)[C@H](Cc1ccccc1)n1c(=O)[nH]c2ccccc2c1=O)C(=O)N1CCC(C(=O)O)CC1	u	u	-13%	6%	10	-1
CCCCNC(=O)CNC(=S)N(Cc1ccc(C)cc1)Cc1ccco1	24%	x	u	-2%	3	-2
CCOc1ccccc1N(C)C(=O)c1ccc2c(=O)n3c(nc2c1)CCCCC3	1.5µM*	-15%	u	29%	-3	-4
SMILES	Pf growth 96h	NS1 function inh	Pf growth 48h	SARS PLP yeast	Shiga toxin inh	CHX counter
COc1cc(OC)cc(C(=O)Nc2cccc(NC(=O)c3ccccc3)c2)c1	u	0%	x	-1%	1	-2
CCOc1ccc2nc(-c3cc(NC(C)=O)ccc3O)sc2c1	47%	3%	168%	0%	51	35*
CCCCn1nc2cc(C(=O)NCCc3cccs3)ccc2c1OCC	u	-1%	u	-5%	38	11
COc1ccc(C(=O)Nc2cccnc2)cc1	x	-15%	96%	4%	64	26
COc1cccc(Oc2ccc(S(=O)(=O)N3CCOCC3)cc2[N+](=O)[O-])c1	x	x	x	-8%	x	x
COc1ccc(NC(=O)/C(Cl)=C(/Cl)S(=O)Cc2ccc(Cl)cc2)cn1 (stereo not given)	u	x	-36%	-25%	-41	-13
COC(=O)c1ccc(C(=O)OC)c(NC(=S)N2CCCC(CO)C2)c1 (stereo not given)	u	x	5%[5.75 µM]	1%	28	1
CC1CC1C(=O)OCC(=O)Nc1ccc(N=Nc2ccccc2)cc1 (stereo not given)	348%	-40%	233%	-22%	93*	55*
CCCCN(C(=O)C(C)Oc1ccc(Cl)cc1)c1c(N)n(CCCC)c(=O)[nH]c1=O (stereo not given)	2%	x	13%	6%	x	x
COc1ccccc1N1CCN(C(=O)c2cccc(S(=O)(=O)N3CCCCCC3)c2)CC1	u	x	13µM*	-10%	x	x
COc1cc(NC(=O)C(C)C)ccc1NC(=O)c1cc2ccccc2o1	-7%	-8%	127%	-3%	40*	24*
Cc1onc(-c2ccccc2Cl)c1C(=O)Nc1nnc(-c2ccc(F)cc2)s1	33%	u	11%	7%	-12	6
COc1ccc(-n2c(Cc3ccccc3)nnc2SCC(=O)N2CCCc3ccccc32)cc1	u	-14%	12µM*	0%	9	6
Cc1noc(C)c1-c1nc(CSc2ccccc2)no1	31%	-5%	39%	-1%	29	21*
O=C(CSCc1ccccc1)Nc1ccc(F)cc1F	18%	-5%	17%	-1%	49*	21*
COc1ccc(CCn2c(C(C)C)nc3c(c(=O)c4ccccc4n3C)c2=O)cc1	1.9µM*	5%	12µM*	5%	-8	-5
Cc1ccc2c(c1)c(CC(=O)Nc1ccc(F)cc1)c(C(=O)O)n2C	34%	24%	x	-8%	-24	1
O=[N+]([O-])c1ccc(O)c(-c2nn[nH]n2)c1	x	0%	21%	9%	53*	37*
NS(=O)(=O)c1ccc(CCN=C(NS(=O)(=O)c2cccs2)c2ccccc2)cc1	3%	x	24%	1%	16	-1
Cc1ccc(NC(=O)c2ccc(NC(=O)c3ccccc3)cc2)cc1C	1.2µM*	-72%	25%	-5%	56*	46*
O=c1c2ccc(Cl)cc2nc2n1CC/C2=C\c1cccc(O)c1	u	-7%	13µM*	-2%	18	2
COc1cc2[nH]c(=O)n(CCC(=O)N3CCc4ccccc4C3)c(=O)c2cc1OC	16%	-1%	x	-10%[6.58 µM]	-16	7
CCNC(=O)COn1c(SCC(=O)NCC)nc2ccccc2c1=O	74%	7%	30%	4%	-4	-2
